High-throughput results deposited in PubChem BioAssay by National Center for Advancing Translational Sciences (NCATS).
In the library only some 18% were active in any assay of this set; here they are far more common.
TDP1 cell CPT: qHTS for Inhibitors of human tyrosyl-DNA phosphodiesterase 1 (TDP1): qHTS in cells in presence of CPT; AID 686979, 2013; chicken DT40 Tdp1-/-;hTDP1 cells + 20 nM CPT, ATP luminescence, 48 h; hit rate 12% among 420,000; Potency, µM (top dose mostly 46.2 µM), most hits filed as inhibitors; further: nearly all actives have a fitted effect of over 55% in size
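Cell growth measured by CellTiter-Glo luminescence after a minimum 48 h, 37 C compound exposure with 20 nM CPT in Tdp1-knockout DT40 cells stably expressing hTDP1, seeded 400/well; qHTS titration format.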
RORg inh: qHTS for inhibitors of ROR gamma transcriptional activity | hit rate 5.4% among 310,000 | Potency, µM (highest dose often 53.6 µM), most hits filed as inhibitors | Nuclear receptor ROR-gamma (Mus musculus), P51450 | Drosophila S2 Gal4-RORgamma UAS-luciferase reporter, 20 h; further: nearly all actives have a fitted effect of over 60% in size
Target sequence (P51450 whole entry, looked up, the tested form may be a part): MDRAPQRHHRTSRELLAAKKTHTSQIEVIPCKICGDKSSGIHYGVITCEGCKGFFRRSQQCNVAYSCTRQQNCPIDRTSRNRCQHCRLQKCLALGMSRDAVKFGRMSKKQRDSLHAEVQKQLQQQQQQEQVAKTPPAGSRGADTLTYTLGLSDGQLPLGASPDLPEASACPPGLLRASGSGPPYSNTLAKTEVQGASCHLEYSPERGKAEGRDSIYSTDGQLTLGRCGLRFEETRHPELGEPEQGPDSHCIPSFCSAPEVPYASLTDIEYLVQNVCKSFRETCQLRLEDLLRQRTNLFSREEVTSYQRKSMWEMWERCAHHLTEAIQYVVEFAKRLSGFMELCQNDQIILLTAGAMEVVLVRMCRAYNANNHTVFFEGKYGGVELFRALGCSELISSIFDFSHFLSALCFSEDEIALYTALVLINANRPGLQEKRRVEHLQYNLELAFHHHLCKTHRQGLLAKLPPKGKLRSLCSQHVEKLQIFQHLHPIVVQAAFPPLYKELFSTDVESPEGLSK
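Drosophila S2 cells stably expressing Gal4-DBD/mouse RORγ fusion under metallothionein promoter plus UAS-luciferase; compound 1 h, then 700 uM CuSO4 induction for 20 h at ambient temperature; inhibition read as reduced luminescence.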
Gal4-VP16 FLuc: VP16 counterscreen qHTS for inhibitors of ROR gamma transcriptional activity | hit rate 3.5% among 310,000 | Potency, µM (top dose mostly 53.6 µM), usual class: inhibitors | Drosophila S2 Gal4-VP16 UAS-luciferase, luminescence, 20 h;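 further: Gal4-VP16 expression switched on by copper sulfate through the metallothionein promoter; nearly all actives have a fitted effect of over 50% in size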
IL1B secr inh: qHTS for Inhibitors of Inflammasome Signaling: IL-1-beta AlphaLISA Primary Screen | THP-1 LPS/ATP IL-1B secretion, AlphaLISA, 16 h; hits give low values | activity change, % at 57.5 µM | hit rate 4.7% among 360,000 | AID 743279, 2014; in the data active means activity change below about -50%; inconclusive means mostly about -30% to -49%
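THP-1 cells pretreated 1 hr with compounds (up to 57.5 uM final), then stimulated with LPS (250 ng/mL final) plus ATP (1.25 mM final); secreted IL-1B measured by AlphaLISA after 16 hr, decreased signal indicating inhibition.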
DT40 TDP1 no CPT: qHTS for Inhibitors of human tyrosyl-DNA phosphodiesterase 1 (TDP1): qHTS in cells in absence of CPT. hit rate 15% among 420,000. DT40 Tdp1-/- hTDP1 cells, no CPT, ATP luminescence, 48 h. Potency, µM (top dose mostly 46.2 µM), usual class: inhibitors; further: nearly all actives have a fitted effect of over 55% in size
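Seeded 400 DT40-hTDP1 cells/well (vehicle DMSO, no 20 nM CPT); pinned compounds; ≥48 hr at 37 °C; CellTiter-Glo luminescence as viability measure.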
LDHA block: qHTS assay for inhibitors of human lactate dehydrogenase; purified LDHA, NADH/diaphorase-resazurin fluorescence; hits give low values; activity change, % (values are at about 110 or 230 µM); L-lactate dehydrogenase A chain (Homo sapiens), P00338; hit rate 0.15% among 480,000; in the data active means activity change below about -30%; inconclusive means mostly about -25% to -30%
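Human LDH5 at 2 nM final in Tris HCl pH 7.4 with 0.06 mM NADH and 0.2 mM pyruvate, reacted 5 minutes at room temperature. Remaining NADH coupled via diaphorase/resazurin; resorufin fluorescence read at 0 and 20 minutes, normalized to enzyme-free and DMSO wells.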
Numbers stand for hits; - = inactive; ? = inconclusive; . = no result given. Unless noted, the call rests on the fitted dose curve; in most records, active means well fitted curve in the direction sought with a large enough effect; inconclusive means small, poorly fitted or top-dose-only effect, or another doubt; inactive means no such curve, though single readings can be large; an effect the other way counts as inactive or inconclusive.

SMILES	TDP1 cell CPT	RORg inh	Gal4-VP16 FLuc	IL1B secr inh	DT40 TDP1 no CPT	LDHA block
Cc1ccc(Nc2cc(C)nn2-c2nc(C)cc(C)n2)cc1	5.8µM	?	3.2µM	-	5.8µM	-
CCCN(Cc1cccs1)C(=O)Nc1cc(Cl)c(OC)cc1OC	?	.	.	.	?	-
COc1ccc(NC(=O)C(C)n2c(C)c3cnn(-c4ccccc4)c(=O)c3c2C)c(OC)c1 (configuration not stated)	.	.	.	.	.	-
CC(NC(=O)c1cccc(S(=O)(=O)Nc2ccc3c(c2)OCO3)c1)c1ccc2c(c1)OCCO2 (configuration not stated)	.	.	.	.	.	-
Cc1ccc([N+](=O)[O-])c(C)c1N	.	.	.	.	.	-
COc1ccc(-c2noc(C3CCCN(S(=O)(=O)c4ccc(C)c(Cl)c4)C3)n2)cc1OC (configuration not stated)	?	-	-	-	20.6µM	-
COc1ccc(Nc2oc(-c3ccco3)nc2S(=O)(=O)c2ccc(F)cc2)cc1	?	?	-	-57	?	-
Cc1cc(N/N=C/c2ccc(Cl)c([N+](=O)[O-])c2)nc2ccccc12	.	.	.	.	.	-
O=[N+]([O-])c1ccc(C2=NN(CCO)C(=Nc3ccc(OC(F)(F)F)cc3)SC2)cc1	18µM	?	-	-63	21µM	-
COc1ccc(C(=O)NCCc2c[nH]c3ccccc23)cc1	?	-	-	-	-	-
Cc1nc(-c2nc(-c3c(C(=O)NNC(=O)Nc4cccc(Cl)c4)noc3C)cs2)cs1	?	-	-	-	?	-
NC(N)=N/N=C/c1ccc(OCc2ccc(Cl)cc2)cc1	21µM	?	7.1µM	-94	?	-
O=C(Nc1ccc(Oc2cccnc2)nc1)c1ccc(C(F)(F)F)cc1	?	-	?	?	15µM	-
CCOC(=O)N1CCC(NC(=O)c2cc(COc3ccccc3SC)on2)CC1	3.7µM	-	-	-	1.5µM	-
COc1cccc(NC(=S)N(CCc2nc3cc(C)c(C)cc3[nH]2)Cc2cccnc2)c1	23.1µM	-	-	-	-	-
O=C(CSc1ccc(Br)cc1)c1ccc(C2CCCCC2)cc1	.	.	.	.	.	-
O=C1NC(=O)/C(=C/c2cccc([N+](=O)[O-])c2)N1	-	-	-	-	-	-
Cc1ccc(S(=O)Cc2nc(-c3ccc(C(=O)NC(C)c4ccccc4)cc3)oc2C)cc1 (configuration not stated)	?	.	.	.	15µM	-
O=C(Nc1ccncc1)C1CCN(S(=O)(=O)c2ccccc2C(F)(F)F)CC1	15µM	-	-	-	26µM	-
CSc1ccc(CNC(=O)c2cc3c(=O)n(Cc4ccco4)ccc3nc2C)cc1	29µM	.	.	.	23µM	-
Cc1sc2ncnc(Sc3ccccc3C(=O)Nc3ccc(C#N)cc3)c2c1C	21µM	-	-	-	21µM	-
CN(C)c1ccc(-c2ccnc3c2CC(C)(C(=O)Nc2ccc(F)c(Cl)c2)O3)cc1 (configuration not stated)	?	.	.	-	?	-
COc1ccc(-c2[nH]ncc2/C=C(/C#N)C(=O)NC2CCCCCC2)cc1	?	-	?	-88.2	18.4µM	-
CC(O)CCC(=O)NCCNC(=O)CCC(C)O (configuration not stated)	26µM	-	-	-	?	-
O=C(c1ccc(F)cc1F)N(Cc1ccco1)C1CC1	.	.	.	.	.	-
CCCCn1nc(C(=O)Nc2cc(C(F)(F)F)ccc2N2CCOCC2)c2ccccc2c1=O	.	.	.	.	.	-
CCc1ccc(C(=O)CSc2nnc(-c3ccc(Cl)cc3)n2CCOC)cc1	.	.	.	.	.	-
CCCCCn1nc(C(=O)Nc2ncc(C)s2)c2ccccc2c1=O	.	.	.	.	.	-
Cc1cccc(NC(=O)c2ccc(-c3ccccc3[N+](=O)[O-])o2)c1	-	-	-	-	?	-
CC(=O)c1cccc(NC(=O)c2nc(-c3ccccc3)n(-c3cccc(Cl)c3)n2)c1	16µM	.	.	.	13µM	-
